Drawing on PubChem BioAssay (EPA / NIEHS), this text covers outcome and AC50 for 28 compounds.

Read-out in experiment [1]: Interleukin-8 (IL8), CXCL8 (gene 3576)
In words: BSK_CASM3C_IL8: BioMAP Diversity Plus: CASM3C Assay for Interleukin-8 (IL8) Biomarker Activity (AID 2283042).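 Further: IL-8 protein level quantified by ELISA.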 The settings on record: primary human coronary artery smooth muscle cells; actives raise or lower the signal.

Read-out in experiment [2]: Human Leukocyte Antigen - DR isotype (HLADR), HLA-DRA (gene 3122)
In words: BSK_CASM3C_HLADR: BioMAP Diversity Plus: CASM3C Assay for Human Leukocyte Antigen - DR isotype (HLADR) Biomarker Activity (AID 2283043).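 Further: cell-surface HLA-DR protein level quantified by ELISA.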 The settings on record: primary human coronary artery smooth muscle cells; actives raise or lower the signal.

Read-out in experiment [3]: Macrophage colony-stimulating factor (MCSF), CSF1 (gene 1435)
In words: BSK_CASM3C_MCSF: BioMAP Diversity Plus: CASM3C Assay for Macrophage colony-stimulating factor (MCSF) Biomarker Activity (AID 2283044).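 Further: M-CSF protein amount quantified by ELISA after 24 h exposure.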 The settings on record: primary human coronary artery smooth muscle cells; actives raise or lower the signal.

Read-out in experiment [4]: Low-density lipoprotein receptor (LDLR), LDLR (gene 3949)
As to the kind of experiment: BSK_CASM3C_LDLR: BioMAP Diversity Plus: CASM3C Assay for Low-density lipoprotein receptor (LDLR) Biomarker Activity (AID 2283045).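 Further: LDLR protein level on the cell surface quantified by ELISA.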 The settings on record: primary human coronary artery smooth muscle cells; actives raise or lower the signal.

Read-out in experiment [5]: Monocyte Chemoattractant Protein-1 (MCP1), CCL2 (gene 6347)
As to the kind of experiment: BSK_CASM3C_MCP1: BioMAP Diversity Plus: CASM3C Assay for Monocyte Chemoattractant Protein-1 (MCP1) Biomarker Activity (AID 2283046).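 Further: MCP-1 level quantified by ELISA 24 h after dosing.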 The settings on record: primary human coronary artery smooth muscle cells; actives raise or lower the signal.

The nature of experiment [6]: BSK_CASM3C_Proliferation: Cell Proliferation Assessment in the BioMAP Diversity Plus: CASM3C Assay (AID 2283047).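 Further: sulforhodamine B total protein stain as relative cell number at 560 nm; sub-confluent cells exposed 48 h before staining; fitted both ways against DMSO so gain or loss of cell number.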 The settings on record: primary human coronary artery smooth muscle cells.
Read-out in experiment [7]: Monokine induced gamma interferon (MIG), CXCL9 (gene 4283)
In words: BSK_CASM3C_MIG: BioMAP Diversity Plus: CASM3C Assay for Monokine induced gamma interferon (MIG) Biomarker Activity (AID 2283048).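 Further: MIG protein level measured by ELISA.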 The settings on record: primary human coronary artery smooth muscle cells; actives raise or lower the signal.

Read-out in experiment [8]: serum amyloid A (SAA), SAA1 (gene 6288)
As to the kind of experiment: BSK_CASM3C_SAA: BioMAP Diversity Plus: CASM3C Assay for serum amyloid A (SAA) Biomarker Activity (AID 2283049).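 Further: SAA protein level quantified by ELISA.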 The conditions noted are these: primary human coronary artery smooth muscle cells; actives raise or lower the signal.

Experiment [9] in a line: BSK_CASM3C_SRB: Viability Assessment in the BioMAP Diversity Plus: CASM3C Assay (AID 2283050).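 Further: total protein by SRB staining as cytotoxicity measure in parallel cultures; cells exposed to compound for 24 h.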 The settings on record: primary human coronary artery smooth muscle cells.
Read-out in experiment [10]: Thrombomodulin, THBD (gene 7056)
As to the kind of experiment: BSK_CASM3C_Thrombomodulin: BioMAP Diversity Plus: CASM3C Assay for Thrombomodulin Biomarker Activity (AID 2283051).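 Further: thrombomodulin protein level measured by ELISA 24 h after dosing.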 The settings on record: primary human coronary artery smooth muscle cells; actives raise or lower the signal.

The structures appear in SMILES notation. The source made the active and inactive calls. How the source made its calls: active means hit-call score of the fitted dose curve at least 0.9, where 1 is the maximum; inactive means score below 0.9.

`Nc1ccc(N=Nc2ccccc2)cc1`: the result in experiment [1], in experiment [3], in experiment [4], in [5], in experiment [6] and in experiment [7] was inactive. In addition, the result in experiment [8], in [9] and in experiment [10] was inactive. For the same compound, the AC50 in [2] was 16.8 µM (active).

Take `CCOC(=O)[C@]1(c2ccccc2)Oc2ccccc2[C@@H]1N`: the outcome in experiment [1], in experiment [3], in experiment [5], in experiment [6], in [7] and in [8] was inactive. For the same compound, the result in experiment [9] and in [10] was inactive. The AC50 in experiment [2] was 31 µM (active); in experiment [4], 23.4 µM (active).

Take `Nc1ccc(Cl)cc1N`: the result in experiment [1], in [2], in experiment [3], in [4], in experiment [5] and in [7] was inactive. In addition, the outcome in experiment [8] and in experiment [9] was inactive. In addition, the half-maximal activity concentration (AC50) in experiment [6] was 6.89 µM (active); in experiment [10] it was 5.73 µM (active).

As to `c1ccc(NNc2ccccc2)cc1`, the outcome in [1], in experiment [2], in experiment [3], in experiment [4], in experiment [5] and in experiment [6] was inactive. The result in experiment [7], in [8] and in experiment [9] was inactive. Further, the AC50 in experiment [10] was 15.9 µM (active).

As for `O=C(Oc1ccc(Br)cc1)N1CCN2CCC1CC2`, the result in experiment [1], in experiment [2], in experiment [3], in [4], in experiment [5] and in [6] was inactive. The result in experiment [7], in experiment [8], in [9] and in experiment [10] was inactive.

For `CCCCOC(=O)c1ccccc1C(=O)OCc1ccccc1`, the result in [1], in experiment [2], in experiment [3], in [4], in experiment [5] and in [6] was inactive. Moreover, the result in [7], in experiment [8] and in experiment [9] was inactive. For the same compound, the concentration at half-maximal activity (AC50) in experiment [10] is 20 µM (active).

As for `Cc1ccc(N)cc1`, the result in experiment [1], in experiment [2], in [3], in experiment [4], in [5] and in [6] was inactive. Moreover, the result in experiment [7], in experiment [8], in experiment [9] and in experiment [10] was inactive.

As for `OCCOCCO`, the result in experiment [1], in experiment [2], in experiment [3], in experiment [4], in [5] and in [6] was inactive. The result in [7], in [8], in [9] and in experiment [10] was inactive.

On to `CCCCCOC(=O)c1ccccc1C(=O)OCCCCC`, for which the outcome in [1], in experiment [2], in experiment [3], in [4], in [5] and in experiment [6] was inactive. Also, the result in [7], in experiment [8] and in experiment [9] was inactive. In addition, the AC50 in [10] is 15.6 µM (active).

Take `c1ccc2c(c1)-c1cccc3cccc-2c13`: the result in experiment [1], in [2], in [3], in experiment [4], in experiment [5] and in experiment [6] was inactive. The result in experiment [7], in [8], in experiment [9] and in experiment [10] was inactive.

Turning to `Oc1ccc2ccc3cccc4ccc1c2c34`, the result in [1], in experiment [3], in experiment [5] and in experiment [7] was inactive. The AC50 in experiment [2] is 13.7 µM (active); in experiment [4] it was 10.5 µM (active); in experiment [8], 30.4 µM (active); in experiment [9], 30.1 µM (active); in experiment [10] it was 16.3 µM (active).

With `Nc1ccc([N+](=O)[O-])cc1`, the result in [1], in experiment [2], in experiment [3], in experiment [4], in experiment [5] and in experiment [6] was inactive. Besides, the result in [7], in experiment [8], in experiment [9] and in [10] was inactive.

Take `Brc1ccc(Oc2ccccc2)cc1`: the result in experiment [1], in [2], in experiment [3], in experiment [4], in experiment [5] and in experiment [6] was inactive. Besides, the result in experiment [7], in experiment [8], in experiment [9] and in [10] was inactive.

For `CCCCCCCCCCCCCN1CC(C)OC(C)C1` (configuration not stated), the result in experiment [1], in experiment [2], in experiment [3], in experiment [4], in experiment [5] and in [6] was inactive. Further, the outcome in experiment [7], in experiment [8], in experiment [9] and in [10] was inactive.

For the compound `N#CC(Br)Br`, the result in experiment [1], in experiment [2], in experiment [3], in experiment [4], in experiment [5] and in experiment [6] was inactive. Besides, the result in [7], in [8], in experiment [9] and in [10] was inactive.

As for `O=C1CCCO1`, the outcome in [1], in [2], in experiment [3], in [4], in [5] and in experiment [6] was inactive. Moreover, the outcome in experiment [7], in experiment [8], in experiment [9] and in [10] was inactive.

Regarding `Nc1cc(Cl)cc(C(=O)O)c1Cl`, the result in experiment [1], in experiment [2], in experiment [3], in [4], in [5] and in experiment [6] was inactive. Further, the result in [7], in experiment [8], in [9] and in experiment [10] was inactive.

For `O=C(Nc1ccccc1)c1ccccc1I`, the result in [1], in experiment [2], in [3], in experiment [4], in experiment [5] and in [6] was inactive. Further, the outcome in experiment [7], in experiment [8], in experiment [9] and in [10] was inactive.

Turning to `CC(C)(C)OOC(C)(C)CCC(C)(C)OOC(C)(C)C`, the outcome in experiment [1], in [2], in experiment [3], in experiment [4], in experiment [5] and in experiment [6] was inactive. For the same compound, the outcome in [7], in experiment [8], in [9] and in [10] was inactive.

For `CCN(CC)CCO`, the outcome in experiment [1], in experiment [2], in experiment [3], in experiment [4], in [5] and in experiment [6] was inactive. Moreover, the outcome in experiment [7], in [8], in experiment [9] and in [10] was inactive.

For `Clc1ccc(C(c2ccc(Cl)cc2)C(Cl)Cl)cc1`, the result in experiment [1], in experiment [7], in experiment [8] and in [9] was inactive. Further, the AC50 was 25.2 µM (active) in [2]; 15.2 µM (active) in experiment [3]; 5.11 µM (active) in [4]; 32.1 µM (active) in experiment [5]; 32.1 µM (active) in experiment [6]; 24.1 µM (active) in experiment [10].

Regarding `[Cl-].[Cl-].[Hg+2]`, the AC50 was 35.5 µM (active) in experiment [1]; 25.4 µM (active) in experiment [2]; 26.5 µM (active) in [3]; 34.8 µM (active) in experiment [4]; 33.5 µM (active) in experiment [5]; 29.3 µM (active) in [6]. Besides, the concentration at half-maximal activity (AC50) in experiment [7] was 33.9 µM (active); in [8], 30.6 µM (active); in experiment [9] it was 36.6 µM (active); in experiment [10], 5.21 µM (active).

For `O=C(O)C1C2CCC(O2)C1C(=O)O` (configuration not stated), the result in experiment [1], in experiment [4], in experiment [7], in experiment [8], in [9] and in experiment [10] was inactive. Also, the half-maximal activity concentration (AC50) in experiment [2] was 4.92 µM (active); in experiment [5], 21.8 µM (active).

Regarding `O=[N+]([O-])C(Br)(CO)CO`, the half-maximal activity concentration (AC50) was 34.3 µM (active) in experiment [1]; 29.5 µM (active) in experiment [2]; 28.1 µM (active) in [5]; 24.7 µM (active) in [6]; 32.7 µM (active) in experiment [7]; 30.3 µM (active) in experiment [8]. In addition, the concentration at half-maximal activity (AC50) is 32.7 µM (active) in [9] and 24.7 µM (active) in [10]. For the same compound, the outcome in [3] and in [4] was inactive.

For the compound `Cc1ccc(N=C=O)cc1N=C=O`, the result in [1], in experiment [3], in [4], in experiment [5], in [7] and in experiment [8] was inactive. Besides, the result in experiment [9] and in experiment [10] was inactive. The half-maximal activity concentration (AC50) was 28.5 µM (active) in [2] and 20 µM (active) in experiment [6].

For `CS(=O)(=O)NC(=O)c1cc(Oc2ccc(C(F)(F)F)cc2Cl)ccc1[N+](=O)[O-]`, the result in [1], in experiment [3], in [4], in experiment [5], in [6] and in [7] was inactive. Moreover, the outcome in experiment [8], in [9] and in [10] was inactive. In addition, the AC50 in experiment [2] was 20 µM (active).

Consider `Clc1ccc(C(c2ccc(Cl)cc2)C(Cl)(Cl)Cl)cc1`, for which the result in [1] and in experiment [7] was inactive. The half-maximal activity concentration (AC50) is 31.4 µM (active) in experiment [2]; 14.7 µM (active) in [3]; 32.1 µM (active) in experiment [4]; 36.9 µM (active) in experiment [5]; 29.1 µM (active) in experiment [6]; 33.3 µM (active) in experiment [8]. In addition, the figures for the AC50 in experiment [9] and in [10] were 27.7 µM (active) and 6.95 µM (active), respectively.

Take `CC(O)CCO` (configuration not stated): the result in experiment [1], in experiment [2], in experiment [3], in experiment [4], in [5] and in [6] was inactive. The outcome in experiment [7], in experiment [8], in [9] and in experiment [10] was inactive.
